# Yeast superoxide = yeast age-related superoxide inhibition as caloric restriction mimetic | 330,000 compounds, 0.18% hits | superoxide response (% of plate mean), % at 10 µM | S. cerevisiae aged cells, superoxide DHE fluorescence; active compounds read low | AID 2690;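 active = superoxide response under a set limit, about three screen SD below normal, cut at about 65% in these data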;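 also: yeast aged for seven days with compound at 30 °C before DHE staining; 100% = average MFI of all compound-treated wells on the plate with controls excluded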
# CTSL1 counter = blocks F. hepatica cathepsin L1 in PFM18AAP counter-screen. recombinant F. hepatica cathepsin L1, Z-Leu-Arg-MCA fluorescence. inhibition, % at 5.96 µM. 300,000 compounds, 0.49% hits;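 active = inhibition above the mean of all tested compounds plus 3 SD, set per screening campaign, cut at about 17% in these data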;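 also: 0% = plate median of test compound wells and 100% = 1 µM Z-Phe-Ala-diazomethylketone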
# hiPSC survival = enhancers of human iPSC single-cell survival; hiPSC single-cell survival, ATPlite luminescence; 100% = ROCK inhibitor wells, 0% = DMSO; survival enhancement, % at 20 µM; 360,000 compounds, 0.044% hits; in the data active = survival enhancement above about 18%;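 also: cells exposed to compounds for 16 hours before the ATP read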
# V-ATPase pH = yeast V-ATPase proton transport regulation by pHLuorin. S. cerevisiae, pHLuorin cytosolic pH fluorescence. response, % at 10 µM. 350,000 compounds, 0.37% hits. AID 504577; in the data active = response mostly above about 7.3%, no sharp cut-off; inactive = mostly below about 5.4%; also: actives read high
# Superoxide pick = confirmation of caloric restriction mimetics inhibiting yeast age-related superoxide; shares compounds with Yeast superoxide; S. cerevisiae aging, superoxide DHE fluorescence; active compounds read low; superoxide response (% of plate), % at 10 µM; 850 compounds, 1% hits; AID 434994;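 active = superoxide signal below 65% of the plate average of sample wells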;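 also: cells aged with compound for 7 days at 30 degrees C before staining; 100% equals mean DHE fluorescence of all compound wells on the plate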
# DHE fluor count = DHE fluorescence interference, counter-screen artifact. shares compounds with Yeast superoxide. S. cerevisiae BY4741, flow cytometry; active compounds read low. fluorescence response, % at 10 µM. AID 435000. 850 tested, under 10 active;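 active = fluorescence response below 15%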;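 also: percent of the mean fluorescence averaged over all compound wells on the plate; lower means stronger quenching of DHE signal or ROS scavenging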
# The depositor's hits bear a star; nt = no result given. An excerpt weighted towards active compounds, which were near 1% of everything screened.
SMILES,Yeast superoxide,CTSL1 counter,hiPSC survival,V-ATPase pH,Superoxide pick,DHE fluor count
CCOC(=O)C1CCN(C(=O)c2cccc(S(=O)(=O)N3c4ccccc4CC3C)c2)CC1 (stereo not given),102.5,nt,-0.5,3.8,nt,nt
COc1ccccc1-c1nnc(NC(=O)c2ccc(S(=O)(=O)N3CCCC3)cc2)o1,101.0,8.0,1.1,2.7,116.1,105.6
CC(C)Cn1cc(C(=O)NCc2cccs2)c2c3ccccc3n(C)c2c1=O,62.3*,5.6,-0.2,-5.5,124.5,119.2
O=C(CN1CCN(c2ccccn2)CC1)Nc1cccc(Cl)c1Cl,86.5,-2.4,-0.4,-2.3,110.7,108.6
CSc1ccc(/C=C(\C#N)C(=O)NC2CCCCC2)cc1,60.1*,-4.8,-2.7,-2.2,101.8,90.8
NC(=S)N/N=C/c1ccc(/C=N/NC(N)=S)cc1,84.0,32.3*,1.2,0.9,nt,nt
COc1cccc(NC(=O)c2nc(SC)ncc2Cl)c1,105.5,-3.0,-0.2,-0.2,115.6,122.9
COc1ccc(NC2CCCN(C(=O)c3ccc(C)c(N4CCNC4=O)c3)C2)cc1 (stereo not given),95.8,0.8,0.1,1.0,nt,nt
C=CCN=C1S/C(=C/c2ccc([N+](=O)[O-])cc2)C(=O)N1CC=C,59.8*,-2.4,-0.5,-1.8,76.5,89.2
Cc1ccc(S(=O)(=O)N2CCOCC2)cc1C(=O)Nc1ccc(C(N)=O)cc1,106.7,-1.3,2.5,16.0*,nt,nt
COCCN1CN(S(=O)(=O)c2cccc(Cl)c2)c2nc3ccccc3nc21,122.4,2.1,-0.5,-1.4,nt,nt
Cc1nc(NC(=O)CSc2nnc(C3CC3)n2C)sc1C,96.4,-4.0,0.5,-1.8,nt,nt
COC(=O)C1=C(C)NC(=O)NC1c1cn(-c2ccccc2)nc1-c1cccs1 (stereo not given),99.0,5.0,0.0,-5.8,nt,nt
COc1ccccc1NC(=O)CN1CCN(c2ccccn2)CC1,136.3,-8.4,0.8,2.2,99.3,117.4
N#Cc1c2ccc([N+](=O)[O-])cc2[n+]([O-])n1-c1ccccc1,73.9,nt,-4.9,27.9*,nt,nt
CCCCc1c(-c2ccc(OC)cc2)ncn1CCc1ccccc1OC,nt,nt,-0.1,nt,nt,nt
Cc1ccc(N2CCN(C(=O)c3ccccc3F)CC2)c(C)c1,92.4,-3.2,3.8,-1.1,99.0,103.1
CC1=C(C(=O)N(C)C)CC(CC(=O)NCC2CCCCC2)C(=O)N1Cc1ccc(F)cc1 (stereo not given),nt,nt,-1.0,nt,nt,nt
COC(=O)CN(c1ccccc1)S(=O)(=O)c1ccccc1,90.9,-2.5,1.7,0.6,100.0,91.4
O=C(CNC(=O)c1ccccc1)NCC(O)c1ccc([N+](=O)[O-])cc1 (stereo not given),94.6,8.0,-0.6,6.0,nt,nt
CCOc1cc(C(=O)OCC(=O)Nc2ccc(SC(F)F)cc2)cc(OCC)c1OCC,39.4*,-4.4,0.1,3.3,105.1,101.7
CCc1nnc(SCC(=O)Nc2nc(C)c(C(=O)N(C)C)s2)n1CC,117.4,-0.5,-0.1,7.8,nt,nt
CCn1c(C)nc2c(=O)oc3ccccc3c21,65.1*,0.3,-2.8,-3.3,94.0,97.4
O=C(NCc1ccccc1)C1CCCN(S(=O)(=O)c2cccc3nonc23)C1 (stereo not given),102.5,-4.8,-1.4,0.5,nt,nt
CSc1ncc(Cl)c(C(=O)Nc2ccccc2C)n1,102.5,2.2,0.0,1.4,101.2,107.0
SMILES,Yeast superoxide,CTSL1 counter,hiPSC survival,V-ATPase pH,Superoxide pick,DHE fluor count
OC(COCC(F)(F)C(F)(F)C(F)(F)C(F)F)Cn1c2ccccc2c2ccccc21 (stereo not given),138.6,2.5,2.4,-0.4,99.5,105.4
COc1ccc(-c2c(-c3cc(OC)cc(OC)c3)n(C)c3ccc(-c4ccc(SC)cc4)cc23)cc1,65.4*,nt,-1.0,-3.9,97.1,96.4
COC(=O)/C(=N/Nc1ccccc1)N1CCCc2ccccc21,102.9,-0.6,-0.8,-8.0,nt,nt
O=C(CN1CCN(c2ccccn2)CC1)Nc1ccccc1Br,94.3,-6.5,0.2,1.7,108.4,98.6
O=[N+]([O-])c1ccc(S(=O)(=O)Nc2ccc(S(=O)(=O)N3CCCC3)cc2)cc1,96.3,-0.8,-0.6,-2.7,nt,nt
CN(C)C(=O)N1CCN(S(=O)(=O)c2ccc3ccccc3c2)CC1,116.9,-1.6,1.6,-1.7,nt,nt
COc1ccc(-c2nnc(NC(=O)c3ccc(S(=O)(=O)N(C)CC4CCCO4)cc3)o2)c(OC)c1 (stereo not given),100.0,1.3,-0.1,-3.6,93.7,97.0
Cc1cccc(CNC(=O)c2sc(=O)n(Cc3c(C)cccc3C)c2C)c1,nt,nt,0.8,nt,nt,nt
COc1ccc(NC(=O)CNc2cc(C)ccc2C)cc1S(=O)(=O)N1CCOCC1,104.2,nt,0.1,-2.4,nt,nt
CN(Cc1ccccc1)C(=O)CCC1CCN(S(C)(=O)=O)CC1,64.9*,-1.8,0.7,-0.1,127.1,109.7
O=C(NCc1ccc(Cl)cc1)C1CCCN(c2cnccn2)C1 (stereo not given),65.4*,5.6,-0.6,-4.3,112.1,111.9
CC1(C)Cc2c(sc(NC(=O)COc3cccc4ccccc34)c2C#N)C(C)(C)N1,96.2,-2.1,-0.7,-0.1,nt,nt
CC(c1ccco1)N(C(=O)c1ccccc1NS(=O)(=O)c1ccc(Cl)c([N+](=O)[O-])c1)c1ccccn1 (stereo not given),65.1*,-12.0,1.5,0.1,97.1,88.4
COc1ccc(S(=O)(=O)N2CCN(C)CC2)cc1C(=O)Nc1ccccc1,93.9,-2.2,0.2,-0.5,nt,nt
CC(C)(C)c1ccc(-n2ncc3c2CCCC3NC(=O)c2csnn2)cc1 (stereo not given),58.3*,-9.4,-0.4,0.1,101.3,104.0
Cc1cc(-n2cc(Br)c(=O)[nH]c2=O)nc(-c2ccccc2)n1,105.1,0.5,-0.4,-1.9,nt,nt
CCSc1ncc(Cl)c(C(=O)Nc2ccc(S(N)(=O)=O)cc2)n1,63.3*,3.3,0.1,4.3,101.8,102.4
COc1ccc(CCNC(=O)CNS(=O)(=O)c2ccc(N(C)C)c([N+](=O)[O-])c2)cc1OC,65.3*,0.6,0.4,-1.5,100.2,98.7
COc1cc(C(=O)Nc2ccc(C)cn2)c([N+](=O)[O-])cc1OC,132.5,-0.2,-0.1,-2.6,nt,nt
COc1ccc(-c2nc3c4c(ncn3n2)-c2ccccc2CC42CCCC2)cc1,63.9*,4.1,-0.8,-1.6,106.8,99.4
COc1ccccc1-n1nnnc1SCC(=O)NCC1(N2CCOCC2)CCCCC1,122.2,nt,0.7,-0.9,nt,nt
CC(C)(C)c1ccc(/C=N/OCC(=O)NCc2ccc(F)cc2)cc1,62.5*,1.9,-1.2,-2.9,101.3,91.0
COC(=O)c1ccccc1NC(=O)CN1CCN(c2ccccn2)CC1,105.3,-10.7,-3.3,1.0,98.8,92.8
CCC(c1nnnn1-c1ccc2c(c1)OCCO2)N1CCN(c2ccccc2OC)CC1 (stereo not given),nt,nt,0.7,nt,nt,nt
Cc1nnc(SC/C=C/c2ccccc2)n(N)c1=O,69.3,2.5,-0.8,4.3,nt,nt
Nc1cc2c(cc1Cl)N(Cc1ccccc1)C(=O)CO2,113.7,nt,0.1,-1.1,nt,nt
